A selection: hits, their analogues and other compounds. The true share with any hit is near 6.7%.
Pf Dd2 inh – inhibitors of Plasmodium falciparum Dd2 growth. AID 1159554. P. falciparum Dd2 growth, SYBR Green, 72 h; stronger effect = lower value. 94,000 tested, 2.3% active. activity change, % at 10 µM; in the data active = activity change below about -80%; inconclusive = no clear call, values can overlap the other calls
C diff HTS – inhibitors of Clostridium difficile growth; Clostridium difficile clinical isolate growth, OD600, 24 h; stronger effect = lower value; growth activity, negative = inhibition, % at 16 µg/mL (by protocol); 86,000 tested, 0.25% active; AID 1259249;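 active = mean growth activity at or below -80% and every replicate also at or below -80%; inconclusive = mean at or below -80% but some replicate above -80%; inactive = mean growth activity above -80%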
T cruzi growth-1 – inhibitors of T. cruzi proliferation; inhibition, % at 8.34 µM; 77,000 tested, 5.9% active; AID 624255; T. cruzi beta-gal in NIH3T3, GalScreen luminescence, 90 h;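 active = mean inhibition above about 93%, with at least 55% of replicates each passing it, limit read from the data, passing the limit was not always enough; inconclusive = only one of those two conditions holds; inactive = neither condition holds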
T cruzi growth-2 – inhibitors of T. cruzi proliferation. T. cruzi beta-gal in NIH3T3, GalScreen luminescence, 90 h. 5,600 tested, 72% active. shares compounds with T cruzi growth-1. inhibition, % at 8.35 µM. AID 651739;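 active = mean replicate inhibition above about 95% and at least 55% of replicates individually reaching it, limit read from the data; inconclusive = only one of the two criteria is met; inactive = neither criterion is met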
T cruzi growth-3 – Trypanosoma cruzi proliferation inhibition; shares compounds with T cruzi growth-1; T. cruzi beta-gal in NIH3T3, GalScreen luminescence, 90 h; inhibition, % at 2.09 µM; 5,600 tested, 21% active;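 active = mean inhibition above about 95%, with at least 55% of replicates also reaching it, limit read from the data; inconclusive = meets just one of the two conditions; inactive = meets neither condition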
3T3 cytotox – NIH/3T3 (mouse) viability loss; 5,600 tested, 14% active; shares compounds with T cruzi growth-1; cytotoxicity (signal decrease), % at 8.35 µM; NIH/3T3 viability, CellTiter-Glo ATP luminescence, 90 h;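 active = mean signal decrease across replicates above about 35% based on untreated-well scatter, with enough replicates individually passing, limit read from the data; inconclusive = no rule stated though some were filed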
3T3 cytotox 2 – kills mouse NIH/3T3 fibroblasts; shares compounds with T cruzi growth-1; NIH/3T3 viability, CellTiter-Glo ATP luminescence, 90 h; inhibition, % at 24.9 µM; 5,600 tested, 56% active;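 active = mean loss of cell viability signal at or above a set limit, and enough replicates individually reaching it; inconclusive = meets only the mean limit or only the replicate share; inactive = meets neither condition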
Of the large screens only hits and unclear results are named; the others gave an inactive call (follow-up assays come after a bar, where shown); ! = not confirmed by another sample.

C[C@H]1CN([C@@H](C)CO)S(=O)(=O)c2ccc(-c3cncnc3)cc2O[C@H]1CN(C)Cc1cncnc1	none
COc1cccc(S(=O)(=O)Nc2ccc3c(c2)OC[C@@H](C)N(Cc2ccccc2F)C[C@@H](C)[C@H](OC)CN(C)C3=O)c1	T cruzi growth-1 96.1 (no result: C diff HTS) | T cruzi growth-2 105.0 | T cruzi growth-3 inactive | 3T3 cytotox inactive | 3T3 cytotox 2 inactive
N#C[C@@H]1[C@H](c2ccccc2)[C@@H](CO)N1C(=O)c1cc(Cl)cc(Cl)c1	none
C[C@@H]1CN([C@@H](C)CO)S(=O)(=O)c2ccc(C#CC3CCCC3)cc2O[C@@H]1CN(C)C(=O)C1CC1	none (no result: C diff HTS)
C[C@@H]1CN([C@@H](C)CO)C(=O)c2cc(NC(=O)Nc3ccc(F)cc3)ccc2O[C@H]1CN(C)S(=O)(=O)c1ccccc1	none
C[C@@H]1CCCCO[C@@H](CN(C)C(=O)Nc2ccc3c(c2)OCO3)[C@@H](C)CN([C@@H](C)CO)C(=O)c2cc(NC(=O)Nc3ccc4c(c3)OCO4)ccc2O1	none (no result: T cruzi growth-1)
C[C@H](CO)N1C[C@H](C)[C@@H](CN(C)C(=O)c2ccccc2F)Oc2ncc(C#Cc3ccccc3)cc2C1=O	none
C[C@@H]1CN([C@H](C)CO)C(=O)c2cccc(NC(=O)CCCCCC(=O)Nc3ccccc3N)c2O[C@H]1CN(C)C(=O)Nc1ccccc1	none (no result: T cruzi growth-1)
C[C@@H]1CN([C@H](C)CO)C(=O)c2cc(C#CCc3ccccc3)cnc2O[C@H]1CN(C)CC1CCOCC1	none
C[C@@H]1CN([C@@H](C)CO)S(=O)(=O)c2ccc(C#CC3CC3)cc2O[C@@H]1CN(C)C(=O)c1ccccc1	none
CC(C)C#Cc1cnc2c(c1)C(=O)N([C@@H](C)CO)C[C@H](C)[C@@H](CN(C)C(=O)Nc1ccccc1)O2	none (no result: Pf Dd2 inh)
C[C@@H]1CCCCO[C@H](CN(C)C(=O)Cc2ccccc2)[C@@H](C)CN([C@@H](C)CO)C(=O)c2cc(NC(=O)Nc3ccc4c(c3)OCO4)ccc2O1	Pf Dd2 inh -83.8, T cruzi growth-1 inconclusive | T cruzi growth-2 108.8 | T cruzi growth-3 inactive | 3T3 cytotox inactive | 3T3 cytotox 2 inactive
COc1cccc(NC(=O)N(C)C[C@H]2Oc3cc(C#Cc4ccccc4)ccc3S(=O)(=O)N([C@H](C)CO)C[C@H]2C)c1	T cruzi growth-1 85 | T cruzi growth-2 100 | T cruzi growth-3 114 | 3T3 cytotox inactive | 3T3 cytotox 2 inactive
COc1ccc(S(=O)(=O)N(C)C[C@@H]2OCCCC[C@@H](C)Oc3ccc(NC(=O)Nc4ccccc4)cc3C(=O)N([C@H](C)CO)C[C@@H]2C)cc1	none
CN(C)C(=O)c1ccc(-c2ccc3c(c2)[C@H]2[C@H](CCN2C(=O)C2CC2)[C@H](CO)N3C)cc1	none
Cc1ccc(S(=O)(=O)N(C)C[C@H]2OCCCC[C@H](C)Oc3ccc(NS(=O)(=O)c4ccc(F)cc4)cc3C(=O)N([C@H](C)CO)C[C@H]2C)cc1	T cruzi growth-1 116 | T cruzi growth-2 98 | T cruzi growth-3 inactive | 3T3 cytotox inactive | 3T3 cytotox 2 40
COc1ccc(-c2ccccc2[C@H]2[C@@H](CO)N(C(=O)NC3CCCCC3)[C@H]2C#N)cc1	none (no result: T cruzi growth-1)
C[C@H]1CN([C@@H](C)CO)C(=O)c2cc(C#Cc3cccnc3)cnc2O[C@@H]1CN(C)Cc1ccccc1	none (no result: C diff HTS)
C[C@H](CO)N1C[C@H](C)[C@H](CN(C)Cc2ccccc2)Oc2ncc(C#Cc3cccnc3)cc2C1=O	T cruzi growth-1 101 (no result: C diff HTS) | T cruzi growth-2 inactive | T cruzi growth-3 inactive | 3T3 cytotox inactive | 3T3 cytotox 2 inactive
C[C@H]1CN([C@@H](C)CO)S(=O)(=O)c2ccc(-c3ccc(F)cc3)cc2O[C@H]1CN(C)C(=O)Nc1ccccc1F	T cruzi growth-1 inconclusive | T cruzi growth-2 110 | T cruzi growth-3 inactive | 3T3 cytotox 56 | 3T3 cytotox 2 55
C[C@H](CO)N1C[C@H](C)[C@@H](CN(C)C(=O)Cc2ccncc2)Oc2cc(C#Cc3ccccc3F)ccc2S1(=O)=O	none (no result: T cruzi growth-1)
C[C@H](CO)N1C[C@H](C)[C@@H](CN(C)S(C)(=O)=O)Oc2cc(C#CC3CCCC3)ccc2S1(=O)=O	T cruzi growth-1 123.3 (no result: C diff HTS) | T cruzi growth-2 102.1 | T cruzi growth-3 inactive | 3T3 cytotox inactive | 3T3 cytotox 2 65.9
CCC(=O)N1C[C@H](C)[C@@H](OC)CN(C)C(=O)c2ccc(NC(=O)c3ccccc3)cc2OC[C@@H]1C	T cruzi growth-1 108 (no result: C diff HTS) | T cruzi growth-2 inactive | T cruzi growth-3 inactive | 3T3 cytotox inactive | 3T3 cytotox 2 inactive
Cc1ccc(S(=O)(=O)N(C)C[C@@H]2Oc3cc(C#CC4CCCC4)ccc3S(=O)(=O)N([C@@H](C)CO)C[C@@H]2C)cc1	T cruzi growth-1 125.3 | T cruzi growth-2 inactive | T cruzi growth-3 111.7 | 3T3 cytotox inactive | 3T3 cytotox 2 40.2
C[C@@H]1CN([C@@H](C)CO)S(=O)(=O)c2ccc(-c3ccncc3)cc2O[C@@H]1CN(C)Cc1cccnc1	none
CO[C@@H]1CN(C)C(=O)c2cc(NC(C)=O)ccc2OC[C@@H](C)N(C(=O)c2cnccn2)C[C@@H]1C	T cruzi growth-1 inconclusive (no result: C diff HTS)
C[C@@H]1CN([C@H](C)CO)C(=O)c2cc(NC(=O)C3CCCCC3)ccc2O[C@@H](C)CCCCO[C@H]1CN(C)C(=O)Nc1ccc(C(F)(F)F)cc1	none
Cc1ccc(S(=O)(=O)Nc2ccc3c(c2)CC(=O)N([C@@H](C)CO)C[C@@H](C)[C@H](CN(C)Cc2ccc4c(c2)OCO4)O3)cc1	T cruzi growth-1 99 | T cruzi growth-2 103 | T cruzi growth-3 inconclusive | 3T3 cytotox inactive | 3T3 cytotox 2 inconclusive
C[C@H]1CN([C@@H](C)CO)C(=O)c2cc(NC(=O)Nc3cccc4ccccc34)ccc2O[C@H]1CN(C)Cc1ccc(Cl)c(Cl)c1	T cruzi growth-1 inconclusive | T cruzi growth-2 95.9 | T cruzi growth-3 inactive | 3T3 cytotox inactive | 3T3 cytotox 2 inactive
C[C@@H]1CCCCO[C@H](CN(C)C(=O)NC2CCCCC2)[C@H](C)CN([C@@H](C)CO)C(=O)c2cc(NC(=O)Nc3ccc4c(c3)OCO4)ccc2O1	none
O=C(C[C@@H]1C=C[C@H](NS(=O)(=O)c2ccccc2)[C@@H](CO)O1)NCc1ccccc1F	none
C[C@H](CO)N1C[C@H](C)[C@H](CN(C)S(=O)(=O)c2cccs2)Oc2ncc(C#Cc3ccc(F)cc3)cc2C1=O	T cruzi growth-1 112 | T cruzi growth-2 106 | T cruzi growth-3 inactive | 3T3 cytotox inactive | 3T3 cytotox 2 inactive
CCC(=O)Nc1ccc2c(c1)C(=O)N(C)[C@H]1CC[C@@H](CC(=O)NCC3CCCCC3)O[C@@H]1CO2	none

Compound activity (PubChem)
